{
  "source": "PubChem BioAssay (NCI)",
  "test_system": "MDA-MB-468 breast",
  "experiment": "NCI-60 one-dose screen, 48 h (100 = growth as untreated, 0 = no growth, -100 = all killed)",
  "conditions": "10 µM unless noted",
  "note": "The panel holds about 83,000 compounds, 20% with a hit somewhere; the sample as a whole holds those more often.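 Each cell line was grown in a 96-well plate and treated with one concentration of compound for 48 hours. Values below 10 were considered active.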 Unmarked numbers belong to inactive results. The source made the active and inactive calls.",
  "data": [
    {"smiles": "CCCC(=O)OCC(COC(=O)CCC)OC(=O)CCC", "values": [
      {"measurement": "growth", "result": 89, "unit": "%"}
    ]},
    {"smiles": "CC1=C(CCCOC(=O)NCCCl)C2=C(C)C3(CC3)[C@@](C)(O)C(=O)C2=C1", "values": [
      {"measurement": "growth", "result": "-55% (active)"}
    ]},
    {"smiles": "CCCCC1CCCC12NC(=O)NC2=O", "note": "(stereo unspecified)", "values": [
      {"measurement": "growth", "result": 112, "unit": "%"}
    ]},
    {"smiles": "Nc1nc(N)c2c(n1)NC(c1ccc(Cl)cc1)CC(c1cccc(Nc3ccncc3)c1)=N2", "note": "(stereo unspecified)", "values": [
      {"measurement": "growth", "result": 57.4, "unit": "%"}
    ]},
    {"smiles": "COc1cc(/C=C/c2cc(/C=C/c3ccc(O)c(OC)c3)n(-c3ccc(Cl)cc3)c(=O)n2)ccc1O", "values": [
      {"measurement": "growth", "result": 76.4, "unit": "%"}
    ]},
    {"smiles": "Cc1c(C(=O)N[C@H](CO)Cc2ccccc2)[nH]c2ccc(Cl)cc2c1=O", "values": [
      {"measurement": "growth", "result": 95.5, "unit": "%"}
    ]},
    {"smiles": "CSC1=NC(=Nc2c(C)cccc2C)C2(CCC(C(C)(C)C)CC2)N1c1ccc(Cl)cc1", "note": "(stereo unspecified)", "values": [
      {"measurement": "growth", "result": 38.3, "unit": "%"}
    ]},
    {"smiles": "NNc1ncnc2nc[nH]c12", "values": [
      {"measurement": "growth", "result": 36.8, "unit": "%"}
    ]},
    {"smiles": "O=C(O)c1ccccc1NCc1ccco1", "values": [
      {"measurement": "growth", "result": 95, "unit": "%"}
    ]},
    {"smiles": "CC(C)(C#N)c1cc(F)cc(C(=O)Nc2cc(Nc3ncccc3-c3ncnc4nc[nH]c34)ccc2F)c1", "values": [
      {"measurement": "growth", "result": 107, "unit": "%"}
    ]},
    {"smiles": "Cc1ccc(C)c2c1SC1=NNC(Oc3ccc(Cl)cc3)=C(C#N)C(=N)N12", "values": [
      {"measurement": "growth", "result": 118, "unit": "%"}
    ]},
    {"smiles": "CN(C)CCn1c(=O)c2c3cc4c(cc3n(CCN(C)C)c2c2ccc(Cl)cc21)OCO4", "values": [
      {"measurement": "growth", "result": 41, "unit": "%"}
    ]},
    {"smiles": "COc1ccc(-c2c(C)noc2-c2ccc(O)cc2O)cc1", "values": [
      {"measurement": "growth", "result": 77.8, "unit": "%"}
    ]},
    {"smiles": "O=c1oc2ccc(I)cc2c(=O)n1-c1ccc(I)cc1F", "values": [
      {"measurement": "growth", "result": "-2.07% (active)"}
    ]},
    {"smiles": "NC(N)=Nc1nc2ccccc2n2c1nc1ccccc12", "values": [
      {"measurement": "growth", "result": 35.1, "unit": "%"}
    ]},
    {"smiles": "O=C(Nc1ccc(OS(=O)(=O)c2ccccc2)cc1)C12CC3CC(CC(C3)C1)C2", "values": [
      {"measurement": "growth", "result": 40.5, "unit": "%"}
    ]}
  ]
}
